Source: PubChem BioAssay
TDP1 block = TDP1 (human) enzyme inhibition; AID 485290; Potency, µM (titrated, usually from 130 µM), without a hit: at the highest dose activity change, negative = inhibition, most hits filed as inhibitors; actives 0.28% (n = 350,000); recombinant TDP1, AlphaScreen DNA substrate cleavage; note: potency is the fitted concentration of half-maximal effect; % is set by controls: 0 for no effect and ±100 for the full control effect; nearly all actives have a fitted effect of over 40% in size
Target sequence (Q9NUW8 whole entry, looked up): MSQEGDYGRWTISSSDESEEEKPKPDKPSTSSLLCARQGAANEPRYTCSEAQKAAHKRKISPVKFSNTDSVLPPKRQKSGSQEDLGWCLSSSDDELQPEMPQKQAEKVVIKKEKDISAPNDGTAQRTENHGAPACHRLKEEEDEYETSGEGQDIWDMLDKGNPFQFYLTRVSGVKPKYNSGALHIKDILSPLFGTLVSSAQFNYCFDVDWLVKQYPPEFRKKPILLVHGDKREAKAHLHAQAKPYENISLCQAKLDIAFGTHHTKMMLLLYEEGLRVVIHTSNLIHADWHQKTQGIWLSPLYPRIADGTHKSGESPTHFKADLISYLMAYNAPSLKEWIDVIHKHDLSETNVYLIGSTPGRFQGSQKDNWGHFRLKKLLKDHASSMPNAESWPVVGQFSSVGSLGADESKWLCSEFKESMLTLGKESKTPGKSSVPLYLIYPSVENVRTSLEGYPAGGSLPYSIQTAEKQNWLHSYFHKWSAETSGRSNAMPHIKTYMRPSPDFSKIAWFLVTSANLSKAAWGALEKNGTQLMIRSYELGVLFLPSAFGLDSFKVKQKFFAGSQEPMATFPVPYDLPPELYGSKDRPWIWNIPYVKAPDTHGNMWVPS
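Here, a 5' biotin and 3' phosphotyrosine-FITC DNA oligonucleotide reports Tdp1 activity: intact substrate bridges AlphaScreen beads, while cleavage leaves a 3' phosphate and drops signal. All incubations at room temperature.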
HepG2 tox = HepG2 cytotoxicity, counter-screen for TGF-b inhibitors. HepG2 CAGA-GFP viability, ATP luminescence, 18 h. Potency, µM (highest dose often 46.1 µM), without a hit: at the highest dose activity change, negative = cytotoxicity, hits mostly cytotoxic. actives 0.76% (n = 410,000). AID 588856; note: potency is the fitted concentration of half-maximal effect
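HepG2 CAGA-GFP cells (1000/well, DMEM with 1% FBS) received compound, then TGF-beta at 500 pg/mL final, and were incubated 18 hours at 37 degrees C. Viability was read by CellTiter-Glo luminescence. Media-only wells were set as complete cell-killing and DMSO as no toxicity.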
IL1B secr inh = inhibitors of inflammasome signaling (IL-1 beta secretion); actives 4.7% (n = 360,000); THP-1 LPS/ATP IL-1B secretion, AlphaLISA, 16 h; stronger effect = lower value; activity change, % at 57.5 µM; in the data active = activity change below about -50%; inconclusive = mostly about -30% to -49%; note: % is set by controls: 0 for no effect and ±100 for the full control effect
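Secreted IL-1B measured by AlphaLISA bead assay after 16 h compound exposure of THP-1 cells; compounds (final up to 57.5 uM) added 1 h before LPS (250 ng/mL) and ATP (1.25 mM) stimulation; lower signal means less secretion.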
TDP1 cell CPT = growth inhibition of DT40 Tdp1-/-;hTDP1 cells with camptothecin (screen for TDP1 inhibitors); Potency, µM (highest dose often 46.2 µM), without a hit: top-dose activity change, negative = growth inhibition, actives largely listed as inhibitors; AID 686979; actives 12% (n = 420,000); chicken DT40 Tdp1-/-;hTDP1 cells + 20 nM CPT, ATP luminescence, 48 h; note: potency is the fitted concentration of half-maximal effect; % is set by controls: 0 for no effect and ±100 for the full control effect; nearly all actives have a fitted effect of over 55% in size
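Cell growth measured by CellTiter-Glo luminescence after a minimum 48 h, 37 C compound exposure with 20 nM CPT in Tdp1-knockout DT40 cells stably expressing hTDP1, seeded 400/well; qHTS titration format.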
TDP1 cell noCPT = qHTS for Inhibitors of human tyrosyl-DNA phosphodiesterase 1 (TDP1): qHTS in cells in absence of CPT | DT40 Tdp1-/- hTDP1 cells, no CPT, ATP luminescence, 48 h | Potency, µM (series often up to 46.2 µM), inactives show at the top dose activity change, negative = growth inhibition, usual class: inhibitors | actives 15% (n = 420,000); note: potency is the fitted concentration of half-maximal effect; % is set by controls: 0 for no effect and ±100 for the full control effect; nearly all actives have a fitted effect of over 55% in size
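Readout: luminescence from CellTiter-Glo after 30 min in the dark at RT. Cells: DT40 Tdp1-/- with stable hTDP1, 400/well. Exposure: compounds alone, ≥48 hr, 37 °C.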
TGFb SMAD3 inh = TGF-b pathway inhibition. HepG2 CAGA-GFP TGF-b/SMAD3 reporter, GFP fluorescence, 18 h; TGF-beta stimulated, 500 pg/mL final. AID 588855. actives 1.2% (n = 410,000). Potency, µM (series often up to 46.1 µM), for inactives: at the top dose activity, negative = inhibition, usual class: inhibitors; note: potency is the fitted concentration of half-maximal effect; % is set by controls: 0 for no effect and ±100 for the full control effect; nearly all actives have a fitted effect of over 65% in size
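Using HEPG2 CAGA-GFP reporter cells at 1000 cells/well, we pinned test compounds, stimulated with recombinant TGF-beta (500 pg/mL final) and measured total well GFP after 18 h.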
An asterisk follows results filed as active; ? = inconclusive; . = no result given; [ ] = dose if it differs, or a comment. A selection: hits, their analogues and other compounds. The true share with any hit is near 18%. Unless noted, calls come from the whole dose curve; as a rule, active = well fitted curve in the direction sought with a large enough effect; inconclusive = small, poorly fitted or top-dose-only effect, or another doubt; inactive = no such curve, though single readings can be large; an effect the other way counts as inactive or inconclusive.

SMILES	TDP1 block	HepG2 tox	IL1B secr inh	TDP1 cell CPT	TDP1 cell noCPT	TGFb SMAD3 inh
O=[N+]([O-])c1ccc(Oc2ccc(-c3cnc4ccccc4n3)cc2[N+](=O)[O-])cc1	0%	-4%	7	10µM*	15µM*	1%
COc1cccc(-c2ccc3c(c2)N(Cc2cccc(F)c2)C(=O)C(C)S3)c1 (stereo unspecified)	.	-17%	-4	?	?	-21%
Cc1cccc(NC(=O)c2cc(C)nc3ccccc23)c1	.	-4%	-7	-5%	15%	-2%
CC(C)c1ccc(NC(=O)C(Cc2ccccc2)NS(=O)(=O)c2ccc3c(c2)CCC(=O)N3)cc1 (stereo unspecified)	6%	-10%	.	-27%	?	?
CCn1c(=O)c2cc(C(=O)N(CCN(C)C)Cc3ccccc3)sc2c2ccccc21	-1%	-49%	.	-26%	21µM*	?
CCOC(=O)CSc1nc2cc(OC)c(OC)cc2cc1C#N	0%	4%	.	?	18µM*	6%
CCOC(=O)C1CCCN(c2c(Nc3ccc(C)c(C)c3)c(=O)c2=O)C1 (stereo unspecified)	6%	-30%	42	16µM*	?	-17%
O=C1CCCC2=C1C(c1cccs1)Nc1ccc3ncccc3c12 (stereo unspecified)	-1%	-12%	17	16µM*	?	-6%
O=C(c1ccc(Cl)nc1)c1cccs1	.	20%	10	2%	-9%	18%
COC(=O)c1cc2oc(C)cc2n1CC(=O)Nc1ccc(C(C)C)cc1	0%	88%	.	7.3µM*	21µM*	113%
COc1ccc2sc(N(CCCN(C)C)C(=O)c3ccc(S(=O)(=O)N4CCCc5ccccc54)cc3)nc2c1	8%	11µM*	-83*	?	16µM*	22µM*
COc1ccc2nc(/N=C(\N)NC(=O)C(C)(C)C)nc(C)c2c1	-5%	2%	?	-18%	?	3%
O=C(N/N=C/c1ccccc1Cl)c1ccc(F)cc1	2%	-9%	-13	7%	-1%	11%
CCCOc1ccc2oc(=O)c3c(c2c1)CCCN3C(=O)CN1CCCC(C(=O)OCC)C1 (stereo unspecified)	2%	-3%	10	?	23µM*	9%
CCCCC(=O)N(C)c1c(CC)nc2c(OCCOc3ccccc3)cccn12	.	-10%	-27	18µM*	26µM*	-10%
O=C(COC(=O)c1ccc2c(c1)C(=O)N(Cc1ccco1)C2=O)NCC(F)(F)F	-2%	-4%	15	-13%	-10%	-9%
COc1cc(Cn2c3ccc(NC(=O)NCCc4ccccc4)cc3c(=O)n2C)ccc1F	.	-21%	-5	?	?	-26%
Cc1cc(C(=O)N2CCOc3ccc(CN4CCC(Oc5cccnc5)CC4)cc3C2)c(C)o1	.	.	.	-2%[9.04 µM]	?	.
CC(=O)Oc1ccc(/C=C/C(=O)CC2OC(Oc3cc(OC(C)=O)c4c(c3)O[C@@H](c3ccc(OC(C)=O)cc3)CC4=O)C(OC(C)=O)C(OC(C)=O)C2OC(C)=O)cc1 (stereo partly specified)	9%[56.1 µM]	.	.	8.4µM*	7.5µM*	.
CN(/N=C/c1cccc(Br)c1)C1=NS(=O)(=O)c2ccccc21	.	0%	?	?	23µM*	4%
Cc1cc(NC(=O)CSc2nc(CC(C)(C)C)nc3c2c(=O)n(C)c(=O)n3C)no1	4%	-2%	20	?	?	3%
C[C@]12c3[nH]c4cc(-c5ccco5)ccc4c3CCN1C(=O)[C@@H](CC(=O)NCCCn1ccnc1)C[C@@H]2C(=O)N1CCOCC1	1%[56.1 µM]	-15%	-13	-26%	-4%	-15%
Cc1nc2cccnc2n1-c1cccc(C(=O)NCCN(C)C)c1	-6%	6%	.	-5%	-3%	-2%
CCCCNC(=O)C1=CC(c2ccc3c(c2)OCO3)=NS(=O)(=O)N1C	0%	-5%	.	0%	-29%	-5%
CSc1ncnc2c1ncn2CCCN1CCN(Cc2c(C)cc(C)cc2C)CC1	.	-21%	6	?	?	1%
O=C(CCNC(=O)c1ccccc1Cl)Nc1ccc(S(=O)(=O)N2CCOCC2)cc1	.	2%	-8	-8%	-19%	-1%
OC(c1ccc(Cl)c(F)c1)c1ncc(-c2ccc(Oc3ccccc3)cc2)[nH]1 (stereo unspecified)	.	-87%	?	23µM*	?	?
NC(N)=N/N=C/c1ccc(OCc2ccccc2)c(OCc2ccccc2)c1	8%	16µM*	-96*	?	18µM*	18µM*
CC1(C)CC(=O)c2cc(OCC(=O)NCCCN3CCN(c4ccc(F)cc4)CC3)ccc2O1	8%	-50%	?	11µM*	?	5%
Cc1ccc(-c2cc(C(F)F)n3ncc(C(=O)NN4CCCCC4)c3n2)cc1	-5%	-15%	3	21µM*	23µM*	-27%
